{
  "source": "paper PMC4336329",
  "about": "(PLoS ONE, 2015)",
  "note": "Out of some 310,000 compounds screened, about 14,000 (4.5%) showed an effect of 50% or more. Effects have a minus sign here. This is one part of a sample in which strong results are shown more often than they occur.",
  "data": [
    {"target": "human ether-à-go-go-related gene (hERG) potassium channel (human, UniProt Q12809)", "sequence (Q12809 whole entry, looked up)": "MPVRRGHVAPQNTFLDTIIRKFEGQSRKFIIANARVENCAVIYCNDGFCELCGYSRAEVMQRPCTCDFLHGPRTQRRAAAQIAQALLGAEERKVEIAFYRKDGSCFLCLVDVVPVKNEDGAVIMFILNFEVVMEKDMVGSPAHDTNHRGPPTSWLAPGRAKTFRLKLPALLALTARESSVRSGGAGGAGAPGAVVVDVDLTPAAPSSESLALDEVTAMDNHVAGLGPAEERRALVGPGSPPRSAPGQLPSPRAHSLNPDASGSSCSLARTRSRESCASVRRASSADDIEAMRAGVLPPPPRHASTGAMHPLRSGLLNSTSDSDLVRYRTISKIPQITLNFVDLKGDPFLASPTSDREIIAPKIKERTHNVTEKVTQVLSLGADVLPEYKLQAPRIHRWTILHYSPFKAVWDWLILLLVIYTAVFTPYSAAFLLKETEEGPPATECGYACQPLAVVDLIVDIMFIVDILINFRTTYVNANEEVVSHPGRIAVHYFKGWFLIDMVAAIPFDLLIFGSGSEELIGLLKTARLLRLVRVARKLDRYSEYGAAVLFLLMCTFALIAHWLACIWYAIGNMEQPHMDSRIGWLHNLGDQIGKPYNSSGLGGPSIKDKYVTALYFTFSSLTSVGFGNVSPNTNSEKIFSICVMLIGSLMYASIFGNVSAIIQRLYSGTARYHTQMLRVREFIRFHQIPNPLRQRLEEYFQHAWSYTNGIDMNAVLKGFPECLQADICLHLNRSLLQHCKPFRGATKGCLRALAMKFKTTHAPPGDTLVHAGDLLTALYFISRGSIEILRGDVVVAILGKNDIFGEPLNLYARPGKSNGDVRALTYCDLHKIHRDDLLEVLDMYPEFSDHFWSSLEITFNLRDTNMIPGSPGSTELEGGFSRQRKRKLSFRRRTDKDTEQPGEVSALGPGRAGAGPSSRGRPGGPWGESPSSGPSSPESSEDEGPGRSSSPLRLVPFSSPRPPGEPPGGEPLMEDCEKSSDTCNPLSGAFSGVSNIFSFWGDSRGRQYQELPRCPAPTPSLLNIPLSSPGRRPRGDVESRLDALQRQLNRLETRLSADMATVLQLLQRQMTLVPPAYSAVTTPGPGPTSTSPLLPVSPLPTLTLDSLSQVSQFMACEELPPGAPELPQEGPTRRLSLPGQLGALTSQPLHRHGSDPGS", "experiment": "primary screen, population patch clamp on CHO cells stably expressing hERG; higher = less effect of the substance", "units": {"hERG current change (%, negative = inhibition) at 10uM": "%"}, "values": [
      {"compound": "CCOc1ccccc1CNC(=O)C1CCC(=O)N1C(C)C", "note": "(centres unmarked);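 further: peak tail current of the secondary pulse compared with the same well before compound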", "hERG current change (%, negative = inhibition) at 10uM": 1.56},
      {"compound": "O=C(c1cc(C(=O)N2CCN(c3ccc(F)cc3)CC2)cc([N+](=O)[O-])c1)N1CCN(c2ccc(F)cc2)CC1", "hERG current change (%, negative = inhibition) at 10uM": -26.2},
      {"compound": "CN1CCN(c2ccc(S(=O)(=O)N3CCOCC3)cc2NC(=O)CCc2ccccc2)CC1", "hERG current change (%, negative = inhibition) at 10uM": -8.75},
      {"compound": "Cc1cc(Cl)c(S(=O)(=O)NCc2cccnc2)cc1OCC(N)=O", "hERG current change (%, negative = inhibition) at 10uM": 10.1},
      {"compound": "[Cl-].[NH3+]CCCn1c(C(=O)c2ccc(Cl)cc2)c2ccc(C(F)(F)F)cc2[n+]1[O-]", "hERG current change (%, negative = inhibition) at 10uM": -79.2},
      {"compound": "CN(CCNC(=O)C1CCC(=O)N(Cc2ccc(Cl)cc2)C1)CCc1ccccc1", "note": "(centres unmarked)", "hERG current change (%, negative = inhibition) at 10uM": -72.6},
      {"compound": "Cc1cc(C(=O)N2CCN(c3ccccc3)CC2)c(C)o1", "hERG current change (%, negative = inhibition) at 10uM": -1.46},
      {"compound": "CN(C)CCNC(=O)Cn1ccc2cc(S(=O)(=O)N3CCCCC3)ccc21", "hERG current change (%, negative = inhibition) at 10uM": 8.47},
      {"compound": "CN(C)S(=O)(=O)c1ccc(F)c(C(=O)Nc2ccccc2C(=O)NC2CC2)c1", "hERG current change (%, negative = inhibition) at 10uM": -38.7},
      {"compound": "Cc1ccc(NC(=O)[C@@H]2CCCN2C(=O)c2cccs2)cc1S(=O)(=O)N1CCCCC1", "hERG current change (%, negative = inhibition) at 10uM": -63.9},
      {"compound": "CCOC(=O)C1CCN(CCC(=O)Nc2cccc(C)c2)CC1.Cl", "hERG current change (%, negative = inhibition) at 10uM": -66.8},
      {"compound": "CCOC(=O)N1CCC(NC(=O)CS(=O)Cc2nc(-c3ccc(Cl)cc3)oc2C)CC1", "note": "(centres unmarked)", "hERG current change (%, negative = inhibition) at 10uM": -47.4},
      {"compound": "COc1cccc(CN2CCCN(S(=O)(=O)c3ccc(Br)cc3)CC2)c1", "hERG current change (%, negative = inhibition) at 10uM": -58.6},
      {"compound": "O=C(Cc1ccc(Cl)c(Cl)c1)Nc1cccc2ncccc12", "hERG current change (%, negative = inhibition) at 10uM": 20.2},
      {"compound": "Cl.NC(N)=NC(N)=Nc1cccc(Cl)c1", "hERG current change (%, negative = inhibition) at 10uM": -2.14},
      {"compound": "NC(=O)C1CCN(CC(O)CSc2ccccc2)CC1", "note": "(centres unmarked)", "hERG current change (%, negative = inhibition) at 10uM": -0.00192},
      {"compound": "COc1ccc(C(=O)NCCNc2ccc([N+](=O)[O-])cc2)cc1", "hERG current change (%, negative = inhibition) at 10uM": -40.9},
      {"compound": "COc1cc(NC(=O)Cn2cnc(S(=O)(=O)N3CCC(C)CC3)c2)cc(OC)c1OC", "hERG current change (%, negative = inhibition) at 10uM": 20.6},
      {"compound": "O=C(N/N=C/c1ccc(O)c(O)c1O)/C(=C/c1ccc([N+](=O)[O-])cc1)NC(=O)c1ccccc1", "hERG current change (%, negative = inhibition) at 10uM": 12.4},
      {"compound": "C/C(=C\\c1ccc(C)o1)C(=O)c1c(C)cc(C)[nH]c1=O", "hERG current change (%, negative = inhibition) at 10uM": 11.5},
      {"compound": "O=C(OCC(=O)c1ccc[nH]1)c1ccc(Cl)nc1", "hERG current change (%, negative = inhibition) at 10uM": -5.61},
      {"compound": "CCOC(=O)CCN(Cc1ccccc1)S(=O)(=O)c1csc(C(N)=O)c1", "hERG current change (%, negative = inhibition) at 10uM": -22.4},
      {"compound": "O=S(=O)(NCc1ccccc1)c1ccc(Cl)c(S(=O)(=O)NCc2ccccc2)c1", "hERG current change (%, negative = inhibition) at 10uM": -33},
      {"compound": "CCOc1cc(CN2CCCCC2)ccc1OC", "hERG current change (%, negative = inhibition) at 10uM": -8.28},
      {"compound": "CN(c1ccc(OCC(=O)OCC(=O)Nc2c(F)c(F)c(F)c(F)c2F)cc1)S(=O)(=O)c1ccc(F)cc1", "hERG current change (%, negative = inhibition) at 10uM": 8.61},
      {"compound": "CN(Cc1nccn1C)C(=O)c1ccc(OC2CCN(CCc3ccccc3)CC2)cc1", "hERG current change (%, negative = inhibition) at 10uM": -38.3},
      {"compound": "O=C(NCCN1CCOCC1)Nc1ccccc1", "hERG current change (%, negative = inhibition) at 10uM": -6.63},
      {"compound": "Cc1cccc(NC(=O)CN2CCC(C(=O)c3ccc4c(c3)OCCO4)CC2)c1", "hERG current change (%, negative = inhibition) at 10uM": -54.2},
      {"compound": "O=C(CN1CCOCC1)Nc1ccc(Br)cc1C(=O)c1ccccc1", "hERG current change (%, negative = inhibition) at 10uM": -32.4},
      {"compound": "Cc1ccc(-c2nc(CSCC(=O)NCc3cccnc3)c(C)o2)cc1", "hERG current change (%, negative = inhibition) at 10uM": -15.3},
      {"compound": "O=C(c1cc2ccccc2cc1O)N1CCN(c2ccc([N+](=O)[O-])cc2)CC1", "hERG current change (%, negative = inhibition) at 10uM": -40.3},
      {"compound": "CCN(c1ccccc1)S(=O)(=O)c1ccc(C(=O)Nc2nccs2)cc1", "hERG current change (%, negative = inhibition) at 10uM": 8.62},
      {"compound": "Cc1cc(Cl)c(OCCCCNC(C)(C)C)c(Br)c1.O=C(O)C(=O)O", "hERG current change (%, negative = inhibition) at 10uM": -40.7},
      {"compound": "Cc1ccc(CCn2c3c(c4ccccc42)CN(C)CC3)cn1", "hERG current change (%, negative = inhibition) at 10uM": -3.74},
      {"compound": "C=CCNC(=O)NC(=O)COn1nnc2ccc(S(=O)(=O)N(C)C)cc21", "hERG current change (%, negative = inhibition) at 10uM": 5.69},
      {"compound": "O=C(c1cnn2c(C(F)(F)F)cc(-c3cccs3)nc12)N1CCOCC1", "hERG current change (%, negative = inhibition) at 10uM": -5.7},
      {"compound": "O=C(NC1CCCCC1)N(Cc1nc2ccccc2c(=O)[nH]1)C1CCCCC1", "hERG current change (%, negative = inhibition) at 10uM": 2.79},
      {"compound": "CCN(CC)CC(=O)Nc1nc(-c2ccc(Cl)cc2)cs1", "hERG current change (%, negative = inhibition) at 10uM": -35.8},
      {"compound": "COCCn1c(C)cc(C(=O)COC(=O)c2cncc(Br)c2)c1C", "hERG current change (%, negative = inhibition) at 10uM": -31.3},
      {"compound": "Cc1ccc2[nH]c(=O)c(CN(CCN3CCOCC3)C(=O)Nc3ccc(F)cc3)cc2c1", "hERG current change (%, negative = inhibition) at 10uM": -37},
      {"compound": "O=C(CSc1nc2ccccc2c(=O)n1CCC(=O)N1CCCCC1)NCc1ccccc1", "hERG current change (%, negative = inhibition) at 10uM": -70.4},
      {"compound": "C=CCN(C(=O)CCC(=O)Nc1cc(C)on1)C(C(=O)NC1CCCC1)c1ccc(Cl)cc1", "note": "(centres unmarked)", "hERG current change (%, negative = inhibition) at 10uM": -56.3},
      {"compound": "O=C(N/N=C(\\c1ccccc1)c1ccccn1)c1cccc([N+](=O)[O-])c1", "hERG current change (%, negative = inhibition) at 10uM": -65.6},
      {"compound": "C=CCn1c(O)c(C(C)=NCCc2ccccc2)c(=O)[nH]c1=O", "hERG current change (%, negative = inhibition) at 10uM": -14.7}
    ]}
  ]
}
